Results taken from ChEMBL document CHEMBL1961873, “Compounds: GSK PKIS; Assays: Nanosyn kinase panel” (2012).

Tests used:
[1] = target: Sphingosine kinase 1 (Homo sapiens) (UniProt Q9NYA1); conditions: at 1 µM;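 also: mean SPHK1 inhibition value reported from the GSK PKIS kinase panel screen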
[2] = target: T1, Sphingosine kinase 2 (Homo sapiens) (UniProt Q9NRA0); conditions: at 0.1 µM
T1 sequence (whole entry): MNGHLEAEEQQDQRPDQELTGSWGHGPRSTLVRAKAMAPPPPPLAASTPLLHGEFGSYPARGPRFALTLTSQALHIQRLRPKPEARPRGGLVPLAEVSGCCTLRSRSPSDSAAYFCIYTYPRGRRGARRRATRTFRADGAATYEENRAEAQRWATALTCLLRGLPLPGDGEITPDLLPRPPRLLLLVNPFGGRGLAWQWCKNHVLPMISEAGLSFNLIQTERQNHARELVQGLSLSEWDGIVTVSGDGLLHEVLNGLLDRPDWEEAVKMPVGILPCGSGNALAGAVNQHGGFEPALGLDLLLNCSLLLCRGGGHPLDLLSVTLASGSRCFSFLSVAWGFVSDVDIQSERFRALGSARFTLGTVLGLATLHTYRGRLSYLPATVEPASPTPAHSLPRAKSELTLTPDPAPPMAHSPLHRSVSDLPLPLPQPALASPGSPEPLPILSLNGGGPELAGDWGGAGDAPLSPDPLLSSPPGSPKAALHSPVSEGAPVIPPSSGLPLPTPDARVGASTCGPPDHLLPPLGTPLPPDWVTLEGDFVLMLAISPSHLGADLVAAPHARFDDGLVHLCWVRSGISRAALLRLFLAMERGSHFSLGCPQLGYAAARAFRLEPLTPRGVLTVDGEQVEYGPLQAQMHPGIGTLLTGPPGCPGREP

[3] = target: T1, Sphingosine kinase 2 (Homo sapiens); conditions: at 1 µM
[4] = target: Casein kinase II subunit alpha (Homo sapiens) (UniProt P68400); conditions: at 0.1 µM
[5] = target: Casein kinase II subunit alpha (Homo sapiens) (UniProt P68400); conditions: at 1 µM
[6] = target: T2, Inhibitor of nuclear factor kappa-B kinase subunit alpha (Homo sapiens) (UniProt O15111); conditions: at 0.1 µM
T2 sequence (whole entry): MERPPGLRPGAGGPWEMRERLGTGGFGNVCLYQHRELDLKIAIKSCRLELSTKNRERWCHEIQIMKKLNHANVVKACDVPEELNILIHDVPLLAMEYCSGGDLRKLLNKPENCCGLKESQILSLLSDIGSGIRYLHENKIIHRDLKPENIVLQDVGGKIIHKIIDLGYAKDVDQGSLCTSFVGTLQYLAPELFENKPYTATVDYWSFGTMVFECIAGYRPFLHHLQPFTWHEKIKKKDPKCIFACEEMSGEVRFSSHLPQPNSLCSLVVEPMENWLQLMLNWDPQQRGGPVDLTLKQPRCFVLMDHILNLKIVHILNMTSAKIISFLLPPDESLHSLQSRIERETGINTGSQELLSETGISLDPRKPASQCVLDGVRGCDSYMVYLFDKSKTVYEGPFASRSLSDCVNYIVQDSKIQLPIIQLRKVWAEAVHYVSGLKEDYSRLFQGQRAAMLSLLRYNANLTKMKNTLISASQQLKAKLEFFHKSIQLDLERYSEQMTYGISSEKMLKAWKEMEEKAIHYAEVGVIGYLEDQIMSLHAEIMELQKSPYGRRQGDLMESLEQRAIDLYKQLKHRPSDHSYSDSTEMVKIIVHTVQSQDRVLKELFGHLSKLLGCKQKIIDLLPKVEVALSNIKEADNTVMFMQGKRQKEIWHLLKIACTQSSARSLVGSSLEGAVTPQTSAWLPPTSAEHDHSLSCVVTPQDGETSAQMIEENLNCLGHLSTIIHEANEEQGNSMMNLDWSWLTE

[7] = target: T2, Inhibitor of nuclear factor kappa-B kinase subunit alpha (Homo sapiens); conditions: at 1 µM
[8] = target: T3, Inhibitor of nuclear factor kappa-B kinase subunit beta (Homo sapiens) (UniProt O14920); conditions: at 0.1 µM
T3 sequence (whole entry): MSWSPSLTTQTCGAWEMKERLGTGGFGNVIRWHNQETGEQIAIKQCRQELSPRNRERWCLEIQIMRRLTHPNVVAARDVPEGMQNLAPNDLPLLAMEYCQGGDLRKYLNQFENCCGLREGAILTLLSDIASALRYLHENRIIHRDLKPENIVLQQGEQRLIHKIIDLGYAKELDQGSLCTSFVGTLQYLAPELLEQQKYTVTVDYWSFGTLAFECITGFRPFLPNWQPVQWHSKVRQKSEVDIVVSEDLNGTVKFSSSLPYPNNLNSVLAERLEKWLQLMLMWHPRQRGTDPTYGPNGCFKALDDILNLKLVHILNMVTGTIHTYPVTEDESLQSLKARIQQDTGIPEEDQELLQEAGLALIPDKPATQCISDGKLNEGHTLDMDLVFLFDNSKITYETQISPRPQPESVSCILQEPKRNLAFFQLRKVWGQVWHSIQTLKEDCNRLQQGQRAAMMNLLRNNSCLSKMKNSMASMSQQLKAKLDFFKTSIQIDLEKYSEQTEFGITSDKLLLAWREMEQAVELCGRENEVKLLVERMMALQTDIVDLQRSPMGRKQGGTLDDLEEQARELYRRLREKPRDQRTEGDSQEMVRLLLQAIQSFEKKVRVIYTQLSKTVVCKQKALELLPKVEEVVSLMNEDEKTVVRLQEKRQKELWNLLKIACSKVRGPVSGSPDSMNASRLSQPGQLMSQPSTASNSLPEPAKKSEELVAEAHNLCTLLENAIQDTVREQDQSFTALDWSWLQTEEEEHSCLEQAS

[9] = target: T3, Inhibitor of nuclear factor kappa-B kinase subunit beta (Homo sapiens); conditions: at 1 µM
[10] = target: T4, Inhibitor of nuclear factor kappa-B kinase subunit epsilon (Homo sapiens) (UniProt Q14164); conditions: at 0.1 µM
T4 sequence (whole entry): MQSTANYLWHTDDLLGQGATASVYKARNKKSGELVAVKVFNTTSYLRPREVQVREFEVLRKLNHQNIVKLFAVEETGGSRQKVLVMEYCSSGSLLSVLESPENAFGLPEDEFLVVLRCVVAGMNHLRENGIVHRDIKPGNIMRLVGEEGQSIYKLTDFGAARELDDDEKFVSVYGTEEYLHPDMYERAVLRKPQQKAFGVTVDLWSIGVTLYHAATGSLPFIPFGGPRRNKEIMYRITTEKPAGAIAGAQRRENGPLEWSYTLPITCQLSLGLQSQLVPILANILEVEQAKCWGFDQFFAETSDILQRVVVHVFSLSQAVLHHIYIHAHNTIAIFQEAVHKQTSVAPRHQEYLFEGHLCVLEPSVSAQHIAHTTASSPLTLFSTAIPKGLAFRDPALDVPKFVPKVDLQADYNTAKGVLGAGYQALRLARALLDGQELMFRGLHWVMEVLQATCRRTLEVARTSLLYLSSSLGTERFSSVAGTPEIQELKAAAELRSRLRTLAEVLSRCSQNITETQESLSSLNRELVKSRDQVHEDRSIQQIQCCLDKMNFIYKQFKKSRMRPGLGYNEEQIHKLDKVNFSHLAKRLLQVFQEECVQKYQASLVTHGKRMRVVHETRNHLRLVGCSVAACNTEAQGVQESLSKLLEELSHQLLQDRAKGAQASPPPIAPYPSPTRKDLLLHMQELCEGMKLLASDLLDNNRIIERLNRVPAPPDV

[11] = target: T4, Inhibitor of nuclear factor kappa-B kinase subunit epsilon (Homo sapiens); conditions: at 1 µM
[12] = target: T5, Serine/threonine-protein kinase Nek1 (Homo sapiens) (UniProt Q96PY6); conditions: at 0.1 µM
T5 sequence (whole entry): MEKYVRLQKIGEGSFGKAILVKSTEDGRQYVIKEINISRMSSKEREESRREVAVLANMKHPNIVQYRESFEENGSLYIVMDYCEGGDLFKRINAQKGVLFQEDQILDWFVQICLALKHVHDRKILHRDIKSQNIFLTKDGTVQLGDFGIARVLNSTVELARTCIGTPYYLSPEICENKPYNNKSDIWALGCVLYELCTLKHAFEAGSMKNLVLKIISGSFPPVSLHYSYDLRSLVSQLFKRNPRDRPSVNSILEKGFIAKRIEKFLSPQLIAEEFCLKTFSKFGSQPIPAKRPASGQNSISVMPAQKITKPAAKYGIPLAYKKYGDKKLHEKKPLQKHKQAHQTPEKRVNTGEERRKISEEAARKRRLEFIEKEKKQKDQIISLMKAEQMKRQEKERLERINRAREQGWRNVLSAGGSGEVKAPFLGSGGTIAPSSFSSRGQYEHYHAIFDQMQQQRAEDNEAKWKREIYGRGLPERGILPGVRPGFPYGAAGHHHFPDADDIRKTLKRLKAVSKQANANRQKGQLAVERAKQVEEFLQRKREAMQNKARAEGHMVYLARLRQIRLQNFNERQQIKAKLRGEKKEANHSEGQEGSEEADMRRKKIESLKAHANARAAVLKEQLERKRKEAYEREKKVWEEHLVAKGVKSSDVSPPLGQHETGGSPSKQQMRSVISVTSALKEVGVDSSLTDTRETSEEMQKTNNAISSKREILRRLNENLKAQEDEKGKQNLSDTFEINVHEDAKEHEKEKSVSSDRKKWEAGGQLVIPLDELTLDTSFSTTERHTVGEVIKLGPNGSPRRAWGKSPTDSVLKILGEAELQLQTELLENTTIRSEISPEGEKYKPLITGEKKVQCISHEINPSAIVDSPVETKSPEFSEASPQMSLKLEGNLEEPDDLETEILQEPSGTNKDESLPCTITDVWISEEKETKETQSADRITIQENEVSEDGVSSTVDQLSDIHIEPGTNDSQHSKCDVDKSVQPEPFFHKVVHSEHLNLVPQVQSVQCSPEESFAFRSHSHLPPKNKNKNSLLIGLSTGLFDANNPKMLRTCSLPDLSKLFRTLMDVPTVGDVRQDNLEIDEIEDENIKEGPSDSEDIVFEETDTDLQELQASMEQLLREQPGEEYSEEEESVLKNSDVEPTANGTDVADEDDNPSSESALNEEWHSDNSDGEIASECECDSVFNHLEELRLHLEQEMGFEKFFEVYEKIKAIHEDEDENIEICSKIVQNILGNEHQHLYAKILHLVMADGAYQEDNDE

[13] = target: T5, Serine/threonine-protein kinase Nek1 (Homo sapiens); conditions: at 1 µM
[14] = target: T6, Serine/threonine-protein kinase Nek2 (Homo sapiens) (UniProt P51955); conditions: at 0.1 µM
T6 sequence (whole entry): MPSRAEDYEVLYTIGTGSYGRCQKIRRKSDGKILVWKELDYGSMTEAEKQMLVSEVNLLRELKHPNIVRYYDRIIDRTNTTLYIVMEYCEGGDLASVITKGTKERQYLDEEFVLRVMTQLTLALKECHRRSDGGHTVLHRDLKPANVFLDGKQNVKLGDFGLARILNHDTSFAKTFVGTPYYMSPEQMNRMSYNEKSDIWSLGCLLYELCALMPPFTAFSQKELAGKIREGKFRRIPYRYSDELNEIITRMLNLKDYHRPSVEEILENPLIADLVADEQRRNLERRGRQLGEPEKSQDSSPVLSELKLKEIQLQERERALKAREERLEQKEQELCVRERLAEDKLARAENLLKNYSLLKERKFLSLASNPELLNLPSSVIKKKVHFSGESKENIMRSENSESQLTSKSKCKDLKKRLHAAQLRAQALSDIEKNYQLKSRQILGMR

[15] = target: T6, Serine/threonine-protein kinase Nek2 (Homo sapiens); conditions: at 1 µM
[16] = target: Serine/threonine-protein kinase Nek6 (Homo sapiens) (UniProt Q9HC98); conditions: at 0.1 µM
[17] = target: Serine/threonine-protein kinase Nek6 (Homo sapiens) (UniProt Q9HC98); conditions: at 1 µM
[18] = target: Serine/threonine-protein kinase Nek7 (Homo sapiens) (UniProt Q8TDX7); conditions: at 0.1 µM
[19] = target: Serine/threonine-protein kinase Nek7 (Homo sapiens) (UniProt Q8TDX7); conditions: at 1 µM
[20] = target: T7, Serine/threonine-protein kinase Nek9 (Homo sapiens) (UniProt Q8TD19); conditions: at 0.1 µM;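 also: reported value is the mean percent inhibition of NEK9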
T7 sequence (whole entry): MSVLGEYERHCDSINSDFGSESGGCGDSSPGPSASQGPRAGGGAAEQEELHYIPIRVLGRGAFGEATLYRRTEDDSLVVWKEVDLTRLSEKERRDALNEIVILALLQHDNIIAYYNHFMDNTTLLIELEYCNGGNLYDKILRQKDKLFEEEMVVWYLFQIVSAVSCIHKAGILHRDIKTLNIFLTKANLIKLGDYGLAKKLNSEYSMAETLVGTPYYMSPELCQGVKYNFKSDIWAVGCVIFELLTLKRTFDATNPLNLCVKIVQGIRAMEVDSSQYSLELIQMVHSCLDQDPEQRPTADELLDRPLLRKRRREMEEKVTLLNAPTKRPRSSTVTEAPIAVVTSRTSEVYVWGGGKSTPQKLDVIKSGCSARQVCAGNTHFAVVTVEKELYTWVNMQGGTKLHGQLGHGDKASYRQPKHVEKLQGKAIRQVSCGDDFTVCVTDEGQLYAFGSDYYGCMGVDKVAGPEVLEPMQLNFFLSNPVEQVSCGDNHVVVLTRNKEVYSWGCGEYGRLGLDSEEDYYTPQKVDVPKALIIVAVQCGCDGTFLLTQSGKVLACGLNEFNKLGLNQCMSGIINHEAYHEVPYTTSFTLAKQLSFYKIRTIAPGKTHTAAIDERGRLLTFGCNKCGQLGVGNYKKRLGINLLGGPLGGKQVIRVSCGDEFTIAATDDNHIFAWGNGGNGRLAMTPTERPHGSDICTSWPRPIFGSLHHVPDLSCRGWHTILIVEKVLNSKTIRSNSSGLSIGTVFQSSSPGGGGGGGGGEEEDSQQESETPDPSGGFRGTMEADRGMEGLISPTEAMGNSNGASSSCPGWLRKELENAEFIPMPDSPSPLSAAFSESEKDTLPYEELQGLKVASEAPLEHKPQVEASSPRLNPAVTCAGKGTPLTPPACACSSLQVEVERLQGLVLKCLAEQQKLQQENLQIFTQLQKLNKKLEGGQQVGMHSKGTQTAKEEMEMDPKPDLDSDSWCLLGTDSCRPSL

Sequence of Casein kinase II subunit alpha (Homo sapiens) (P68400 whole entry, looked up): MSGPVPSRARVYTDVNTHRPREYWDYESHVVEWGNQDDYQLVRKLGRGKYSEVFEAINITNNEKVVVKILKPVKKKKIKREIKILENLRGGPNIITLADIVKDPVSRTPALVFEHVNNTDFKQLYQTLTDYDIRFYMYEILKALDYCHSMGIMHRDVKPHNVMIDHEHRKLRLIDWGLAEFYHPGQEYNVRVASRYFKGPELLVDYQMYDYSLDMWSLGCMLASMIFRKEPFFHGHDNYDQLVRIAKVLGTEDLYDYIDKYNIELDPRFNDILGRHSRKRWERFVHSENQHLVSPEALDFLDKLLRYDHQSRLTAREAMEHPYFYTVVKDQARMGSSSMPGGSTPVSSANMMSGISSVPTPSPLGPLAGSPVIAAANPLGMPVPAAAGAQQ
Sequence of Serine/threonine-protein kinase Nek6 (Homo sapiens) (Q9HC98 whole entry): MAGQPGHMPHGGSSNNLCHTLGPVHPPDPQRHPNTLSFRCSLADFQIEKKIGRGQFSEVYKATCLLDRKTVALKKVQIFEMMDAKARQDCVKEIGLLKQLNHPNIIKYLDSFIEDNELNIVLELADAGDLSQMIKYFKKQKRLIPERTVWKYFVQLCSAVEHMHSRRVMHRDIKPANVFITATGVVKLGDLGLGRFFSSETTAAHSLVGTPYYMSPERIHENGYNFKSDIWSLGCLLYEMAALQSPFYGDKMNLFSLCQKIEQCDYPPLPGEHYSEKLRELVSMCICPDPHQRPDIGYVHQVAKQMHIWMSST
Sequence of Serine/threonine-protein kinase Nek7 (Homo sapiens) (Q8TDX7 whole entry, looked up): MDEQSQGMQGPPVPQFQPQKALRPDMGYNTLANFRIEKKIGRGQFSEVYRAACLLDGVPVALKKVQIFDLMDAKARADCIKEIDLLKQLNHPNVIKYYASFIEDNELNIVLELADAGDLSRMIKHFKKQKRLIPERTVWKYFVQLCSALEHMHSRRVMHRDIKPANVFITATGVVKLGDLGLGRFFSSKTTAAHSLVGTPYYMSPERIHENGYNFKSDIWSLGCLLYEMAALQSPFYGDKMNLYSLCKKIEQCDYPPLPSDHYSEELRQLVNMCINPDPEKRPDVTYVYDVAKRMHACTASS
Sequence of Sphingosine kinase 1 (Homo sapiens) (Q9NYA1 whole entry): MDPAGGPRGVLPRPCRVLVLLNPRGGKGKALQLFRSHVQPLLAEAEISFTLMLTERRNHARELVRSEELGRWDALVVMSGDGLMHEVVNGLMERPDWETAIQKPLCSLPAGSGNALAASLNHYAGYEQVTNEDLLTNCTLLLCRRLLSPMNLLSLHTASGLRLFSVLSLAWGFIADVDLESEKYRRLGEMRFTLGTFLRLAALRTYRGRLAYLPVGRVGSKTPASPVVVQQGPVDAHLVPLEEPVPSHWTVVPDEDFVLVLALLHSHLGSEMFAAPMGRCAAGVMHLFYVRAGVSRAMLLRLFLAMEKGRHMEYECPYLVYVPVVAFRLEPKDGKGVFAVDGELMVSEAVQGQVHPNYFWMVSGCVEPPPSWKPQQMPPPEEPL

Compound	inhibition [1] [%]	inhibition [2] [%]	inhibition [3] [%]	inhibition [4] [%]	inhibition [5] [%]	inhibition [6] [%]	inhibition [7] [%]	inhibition [8] [%]	inhibition [9] [%]	inhibition [10] [%]	inhibition [11] [%]	inhibition [12] [%]	inhibition [13] [%]	inhibition [14] [%]	inhibition [15] [%]	inhibition [16] [%]	inhibition [17] [%]	inhibition [18] [%]	inhibition [19] [%]	inhibition [20] [%]
CCS(=O)(=O)c1ccc(OC)c(Nc2nccc(N(C)c3ccc4c(C)n[nH]c4c3)n2)c1	-1.1	-0.07	-0.93	13.8	7.45	12	6.37	8.64	7.82	7.85	6.37	2.52	2.74	5.67	3.85	2.07	0.72	2.57	5.28	3.29
CS(=O)(=O)CCNCc1nc(-c2ccc3ncnc(Nc4ccc(OCc5cccc(C(F)(F)F)c5)cc4)c3c2)cs1	1.3	0.09	-0.46	-0.05	1.3	-2.52	-0.52	3.26	1.84	-0.33	2.82	1.67	3.9	2.86	0.5	-0.59	2.66	1.6	5.52	3.06
